Consider eight compounds from PubChem BioAssay (NCI).

SMILES strings stand for the structures. Compounds without any hit were thinned out: in the full panel of roughly 83,000, 20% have a hit.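 Note: values are percent growth. 100 is the growth of untreated cells, values between 100 and 0 indicate rising inhibition; between -100 and 0 indicates cell death.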 Values without a mark were called inactive. Activity calls are given as the source filed them. How the source made its calls: active means growth percent below 10; inactive means the rest.

Some test systems named below: NCI-H23 lung; NCI-H226 lung; NCI-H322M lung; HOP-62 NSCLC; NCI-H460 lung; HOP-92 NSCLC; NCI-H522 lung; A549/ATCC NSCLC; 786-0 renal; COLO 205 colon; DU-145 prostate; K-562 leukemia; MALME-3M melanoma; MDA-MB-231 breast; RXF 393 renal; SF-268 CNS; SF-295 CNS; SF-539 CNS; UACC-257 melanoma; M14 melanoma.
What all share (test): NCI-60 one-dose screen, 48 h (100 = growth as untreated, 0 = no growth, -100 = all killed)
What all share (settings): 10 µM unless noted

Consider `CC(C)(C)OC(=O)Nc1ccc2c(c1)C(NC(=O)Nc1cccc(C#N)c1)CC(C)(C)O2` (stereo not given), for which the growth with NCI-H23 lung is 41%; with NCI-H226 lung, 48.4%; in the assay on NCI-H322M lung, 73.6%; with HOP-62 NSCLC, 45.8%; in the assay on NCI-H460 lung, 25.9%; in the assay on HOP-92 NSCLC, 39.1%. The growth with NCI-H522 lung is 33.7%; in the assay with A549/ATCC NSCLC, 40%; in the assay on 786-0 renal, 50.8%; in the assay on COLO 205 colon it was 53.7%; with DU-145 prostate, 71.6%; in the assay with K-562 leukemia, 23.3%. For the same compound, the growth in the assay with MALME-3M melanoma was 39%; in the assay with MDA-MB-231 breast, 68.8%; in the assay with RXF 393 renal, 72.4%; in the assay with SF-268 CNS, 53.4%; in the assay with SF-295 CNS, 31.9%; with SF-539 CNS, 66.8%. Further, the growth with UACC-257 melanoma was 27.2%; in the assay with M14 melanoma, 47.5%.

For `N[C@@H](CCCCNCC(=O)O)C(=O)O`, the growth with NCI-H23 lung was 95.1%; with NCI-H226 lung, 98.4%; in the assay with NCI-H322M lung, 110%; in the assay on HOP-62 NSCLC, 101%; in the assay with NCI-H460 lung it was 103%; with HOP-92 NSCLC, 64.5%. Moreover, the growth is 96.3% with NCI-H522 lung; 101% in the assay on A549/ATCC NSCLC; 97.2% in the assay on 786-0 renal; 111% with COLO 205 colon; 103% with DU-145 prostate; 100% in the assay with K-562 leukemia. The growth with MALME-3M melanoma is 97.6%; in the assay with MDA-MB-231 breast, 89.1%; in the assay with RXF 393 renal, 108%; in the assay with SF-268 CNS, 102%; in the assay with SF-295 CNS, 100%; with SF-539 CNS it was 92.7%. Also, the growth was 101% in the assay on UACC-257 melanoma and 104% in the assay on M14 melanoma.

For `O=C(Nc1ccccc1-c1nc2ccccc2c(=O)[nH]1)c1cc2ccccc2[nH]1`, the growth in the assay with NCI-H23 lung is 82.4%; in the assay on NCI-H226 lung, 72.2%; in the assay with NCI-H322M lung, 84.2%; with HOP-62 NSCLC it was 71.6%; with NCI-H460 lung it was 93.2%; with HOP-92 NSCLC, 68.7%. Besides, the growth was 78.8% with NCI-H522 lung; 87.6% with A549/ATCC NSCLC; 98.1% with 786-0 renal; 103% in the assay with COLO 205 colon; 102% in the assay with DU-145 prostate; 94.1% with K-562 leukemia. For the same compound, the growth was 107% with MALME-3M melanoma; 79.7% in the assay on MDA-MB-231 breast; 98.4% in the assay with RXF 393 renal; 91.9% in the assay on SF-268 CNS; 91.3% in the assay on SF-295 CNS; 89.5% in the assay with SF-539 CNS. For the same compound, the growth in the assay with UACC-257 melanoma is 83.4%; in the assay with M14 melanoma it was 91.7%.

As for `CCN1C(=O)N(CC)C2Nn3c(s/c(=C4\C(=O)N(C)c5ccccc54)c3=O)=NC21` (stereo not given), the growth in the assay with NCI-H23 lung is 44.3%; with NCI-H226 lung, 78.9%; in the assay on NCI-H322M lung it was 75%; with HOP-62 NSCLC, 58.4%; with NCI-H460 lung, 22.6%; in the assay with HOP-92 NSCLC it was 75.5%. Besides, the growth was 0.903% (active) with NCI-H522 lung; 49.3% in the assay with A549/ATCC NSCLC; 27.8% in the assay on 786-0 renal; 8.23% (active) in the assay with COLO 205 colon; 18.1% in the assay on DU-145 prostate; 14.9% with K-562 leukemia. The growth with MALME-3M melanoma was 48.3%; with MDA-MB-231 breast, 43.6%; in the assay on RXF 393 renal, -17.4% (active); in the assay with SF-268 CNS it was 55.5%; in the assay with SF-295 CNS, 52.2%; in the assay on SF-539 CNS it was 9.32% (active). Moreover, the growth with UACC-257 melanoma is 61.8%; in the assay with M14 melanoma, 13.1%.

Regarding `COc1cccc(-c2nc3sccn3c2-c2ccnc(NCCNS(=O)(=O)c3cccc(Cl)c3)c2)c1`, the growth is 53.5% with NCI-H23 lung; 40.7% with NCI-H226 lung; 80.8% in the assay with NCI-H322M lung; 70.9% with HOP-62 NSCLC; 45.4% in the assay with NCI-H460 lung; 37.2% in the assay with HOP-92 NSCLC. In addition, the growth in the assay on NCI-H522 lung was 56.7%; in the assay with A549/ATCC NSCLC, 45.4%; with 786-0 renal, 63.6%; with COLO 205 colon it was 34.8%; in the assay on DU-145 prostate it was 44.1%; in the assay with K-562 leukemia, 25.3%. The growth in the assay with MALME-3M melanoma is 63.2%; with MDA-MB-231 breast, 68.3%; in the assay on RXF 393 renal, 47.5%; in the assay with SF-268 CNS, 42.7%; in the assay on SF-295 CNS it was 33.8%; in the assay on SF-539 CNS, 72.6%. Further, the figures for the growth in the assay on UACC-257 melanoma and with M14 melanoma were 58% and 48.4%, respectively.

Turning to `COc1cc2ncn3c(=O)c4c5c(sc4nc3c2cc1OC)CCCC5`, the growth in the assay with NCI-H23 lung was 91.4%; with NCI-H226 lung, 93.8%; with NCI-H322M lung, 96.9%; with HOP-62 NSCLC, 89.8%; in the assay with NCI-H460 lung, 100%; in the assay on HOP-92 NSCLC, 115%. Further, the growth with NCI-H522 lung is 80.1%; in the assay on A549/ATCC NSCLC, 96.4%; in the assay on 786-0 renal, 105%; in the assay with COLO 205 colon, 106%; in the assay with DU-145 prostate it was 105%; with K-562 leukemia, 146%. Moreover, the growth is 89.8% in the assay with MALME-3M melanoma; 90.6% in the assay with MDA-MB-231 breast; 105% with RXF 393 renal; 94.3% in the assay on SF-268 CNS; 101% with SF-295 CNS; 99.2% in the assay with SF-539 CNS. The growth in the assay with UACC-257 melanoma is 119%; in the assay with M14 melanoma, 91.2%.

On to `COc1ccc2[nH]c(O)c(/C=c3/cc4c(c(-c5ccc(F)c(OC)c5)n3)=Nc3ccccc3-4)c2c1`, for which the growth in the assay on NCI-H23 lung was 61.1%; in the assay on NCI-H226 lung, 90.7%; in the assay with NCI-H322M lung it was 89.1%; with HOP-62 NSCLC, 88.6%; in the assay on NCI-H460 lung it was -21.9% (active); with HOP-92 NSCLC, 57.5%. The growth in the assay on NCI-H522 lung is 67%; in the assay on A549/ATCC NSCLC it was 52.8%; in the assay with 786-0 renal, -59% (active); in the assay on COLO 205 colon it was 84.8%; in the assay with DU-145 prostate, 30.3%; with K-562 leukemia, 0.38% (active). The growth in the assay with MALME-3M melanoma is -55.6% (active); in the assay with MDA-MB-231 breast, -47.5% (active); in the assay with RXF 393 renal, -75.2% (active); with SF-268 CNS it was 30.3%; in the assay on SF-295 CNS, 104%; in the assay on SF-539 CNS it was 64.3%. Also, the results for the growth with UACC-257 melanoma and in the assay on M14 melanoma were 103% and -8.58% (active), respectively.

Regarding `O=C(CCc1nnc(CN(c2ccccc2)c2ccccc2)o1)c1nc2ccccc2[nH]1`, the growth was 85.1% in the assay on NCI-H23 lung; 107% in the assay on NCI-H226 lung; 84.4% with NCI-H322M lung; 89.1% in the assay with HOP-62 NSCLC; 99.6% in the assay with NCI-H460 lung; 60.6% in the assay with HOP-92 NSCLC. In addition, the growth in the assay on NCI-H522 lung is 73.9%; with A549/ATCC NSCLC, 94.7%; in the assay on 786-0 renal, 100%; with COLO 205 colon it was 102%; in the assay with DU-145 prostate it was 104%; in the assay with K-562 leukemia, 76.3%. Besides, the growth in the assay with MALME-3M melanoma is 94.3%; in the assay on MDA-MB-231 breast it was 75.3%; with RXF 393 renal, 113%; with SF-268 CNS, 93.6%; in the assay with SF-295 CNS it was 95.6%; in the assay on SF-539 CNS, 97.5%. For the same compound, the growth in the assay on UACC-257 melanoma was 103%; in the assay on M14 melanoma it was 102%.
